CHOP inhibitor – inhibitors of CHOP promoter induction, primary screen, cell-based, unfolded protein response, luciferase reporter | 220,000 tested, 3.8% active | inhibition, % at 10 µM | CHO-K1 CHOP-promoter luciferase, tunicamycin-induced, 15-18 h;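 active = compounds that reduced the stress-induced luciferase reporter signal by more than about 70% of percent inhibition, limit read from the data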;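 note: 0% = tunicamycin plus vehicle and 100% = wells without tunicamycin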
WT yeast gro inh – growth inhibition of WT strain, primary screen, mitochondrial fusion inhibitor project, WT and mutant strains, chemical genetic; inhibition, % at 10 µM; 190,000 tested, 2.1% active; mitochondrial fusion phenotypic screen; in the data active = inhibition above about 58%; tested in S. cerevisiae
Arbovirus anti – antivirals against arbovirus infection, primary screen, cell-based, full library, 10K replicate subset. arbovirus infection cell-based antiviral screen. inhibition, % at 10 µM. 200,000 tested, 0.37% active. AID 1251, 2008; in the data active = inhibition above about 30%
L major viab – Leishmania major promastigote growth inhibition, primary screen; inhibition, % at 10 µM; Leishmania major promastigotes, resazurin fluorescence viability; 200,000 tested, 9% active; in the data active = inhibition above about 50%;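 note: promastigotes grown with compound for 44 hours at 28 °C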
* = called active by the depositor. Hits are enriched below; roughly 12% of the tested compounds scored in any of these assays.

For CC/C(=C\C=C\[C@@H]1C=C[C@@H]2CCC[C@H]2[C@@H]1C(=O)c1ccc[nH]1)[C@@H]1O[C@@H]([C@@H](C)C(=O)O)CC[C@@H]1C the results were CHOP inhibitor 60.8, WT yeast gro inh 80.6*, Arbovirus anti -12.4 and L major viab -3.1.
`O=C1NC(=O)C(=Cc2ccc(OCC(=O)N3CCOCC3)cc2)C(=O)N1` gave CHOP inhibitor 8.5, WT yeast gro inh -19.2, Arbovirus anti 4.1 and L major viab 54.1*.
Screening C/C(=N\N(C)c1ccccc1)c1c(O)[nH]c(=O)[nH]c1=O returned CHOP inhibitor 1.5.
Screening COc1ccc(C(=O)C2CCCN(Cc3ccsc3)C2)cc1OC (stereo not drawn) returned CHOP inhibitor 12.3, WT yeast gro inh 4.2, Arbovirus anti -13.6 and L major viab 95.8*.
Screening O=C(N/N=C1/CN2CCC1CC2)c1cc2ccccc2cc1O returned CHOP inhibitor -6.1, WT yeast gro inh -2.9, Arbovirus anti -22.1 and L major viab 91.6*.
`Cc1cccc(OCC(=O)N2CCN(Cc3ccc4c(c3)OCO4)CC2)c1` gave CHOP inhibitor -1.4, WT yeast gro inh 4.0, Arbovirus anti -10.1 and L major viab 83.0*.
For CCCCCCn1c(O)c(C=NC2CCN(Cc3ccccc3)CC2)c(=O)[nH]c1=O the results were CHOP inhibitor 49.2, WT yeast gro inh 16.9, Arbovirus anti 4.3 and L major viab 54.1*.
CCOc1cccc(C2NCc3ccccc3-n3cccc32)c1O (stereo not drawn) was read as CHOP inhibitor 21.6, WT yeast gro inh 6.5, Arbovirus anti 6.3 and L major viab 19.2.
For O=C(c1cc(F)ccc1F)C1CCCN(Cc2ccc3nonc3c2)C1 (stereo not drawn) the results were CHOP inhibitor 25.5, WT yeast gro inh 21.3, Arbovirus anti 12.6 and L major viab 86.5*.
CSc1ccc(CN2CCN(C(=O)COc3ccc(C)cc3)CC2)cc1 was read as CHOP inhibitor 24.0, WT yeast gro inh 29.9, Arbovirus anti 4.8 and L major viab 87.1*.
Screening CCCCCCCCCCCCCC(=O)O[C@@H]1[C@@H](C)[C@@]2(O)[C@@H](C=C(CO)C[C@@]3(O)C(=O)C(C)=C[C@@H]23)C2C(C)(C)[C@@]21OC(C)=O (stereo partly drawn) returned CHOP inhibitor -44.3.
For Cc1cccc(N2CCc3c2nc2ccccc2c3N)c1 the results were CHOP inhibitor 20.6, WT yeast gro inh -2.0, Arbovirus anti -1.5 and L major viab 93.8*.
`OC(CNC1CCCCCCC1)c1ccccc1` (stereo not drawn) gave CHOP inhibitor 4.1, WT yeast gro inh -0.5, Arbovirus anti 9.9 and L major viab 15.1.
For COC(=O)c1ccc(CN2CCN(Cc3ccccc3)CC2)cc1 the results were CHOP inhibitor 13.0, WT yeast gro inh 21.6, Arbovirus anti 0.5 and L major viab 93.4*.
N#CCN1CCN(c2ccc(C(F)(F)F)cc2)CC1 was read as CHOP inhibitor 5.6, WT yeast gro inh 3.6, Arbovirus anti 1.0 and L major viab -6.2.
Screening CCc1ccc(N2C(=O)NC(=O)/C(=C\C=C\c3ccco3)C2=O)cc1 returned CHOP inhibitor 108.2*.
COc1cccc(C(=O)C2CCCN(Cc3ccc4nonc4c3)C2)c1 (stereo not drawn) was read as CHOP inhibitor 31.8, WT yeast gro inh 23.2, Arbovirus anti 8.3 and L major viab 88.7*.
For CC(C(=O)Nc1ccc(Br)cc1C(=O)c1ccccc1)N1CCCCC1 (stereo not drawn) the results were CHOP inhibitor 64.8, Arbovirus anti -1.8 and L major viab 99.7*.
Screening COc1cccc(CN2CCCCC2c2cccnc2)c1 (stereo not drawn) returned CHOP inhibitor 18.7, WT yeast gro inh -10.7, Arbovirus anti 12.2 and L major viab 72.1*.
`CCCCc1ncc(CN2CCCC(C(=O)c3ccc(SC)cc3)C2)[nH]1` (stereo not drawn) gave CHOP inhibitor 58.4, WT yeast gro inh 11.5, Arbovirus anti -15.0 and L major viab 2.1.
Screening COc1ccc(CN2CCCC(C(=O)c3ccccc3SC)C2)cc1O (stereo not drawn) returned CHOP inhibitor 11.1, WT yeast gro inh 2.8, Arbovirus anti 4.8 and L major viab 62.7*.
`NC(=O)CN1CC(O)CC1=O` (stereo not drawn) gave CHOP inhibitor 14.1.
C=CCn1c(O)c(C=NC2CCN(Cc3ccccc3)CC2)c(=O)[nH]c1=O was read as CHOP inhibitor 12.4.
For CCOC(=O)C1CCN(/C=C2\C(=O)NC(=S)N(CC)C2=O)CC1 the results were CHOP inhibitor -2.8, WT yeast gro inh -7.0, Arbovirus anti 1.7 and L major viab 75.9*.
CC(C)(C)C(=O)OCC12CCC(O1)C1(C)C(=O)OCC21 (stereo not drawn) was read as CHOP inhibitor 18.8, WT yeast gro inh 5.6, Arbovirus anti -11.4 and L major viab -5.7.
Screening O=C(CNC(=O)c1ccc(Br)cc1)Nc1ccc(Br)cc1C(=O)c1ccccc1 returned CHOP inhibitor 76.9*, WT yeast gro inh 15.8, Arbovirus anti 4.9 and L major viab -4.3.
Screening CC(C)NC(C)Cc1ccc(I)cc1 (stereo not drawn) returned CHOP inhibitor -5.0.
Screening O=CC(Br)P(=O)(N1CCOCC1)N1CCOCC1 (stereo not drawn) returned CHOP inhibitor -1.9.
O=c1[nH]c(=O)n(C2CCCCCC2)c(O)c1C=NCCCN1CCOCC1 was read as CHOP inhibitor 12.3, WT yeast gro inh 7.6, Arbovirus anti 9.7 and L major viab 88.5*.
COc1ccc2c(c1)/C(=C/c1cnc[nH]1)C(=O)N2 was read as CHOP inhibitor -2.9.
Screening CCN1CCN(Cc2ccc(C)cc2)CC1 returned CHOP inhibitor -9.7, WT yeast gro inh 4.2, Arbovirus anti 4.0 and L major viab 0.5.
Screening O=c1[nH]c(=O)n(CCC2=CCCCC2)c(O)c1/C=N/Nc1ccccc1 returned CHOP inhibitor 61.3, WT yeast gro inh 21.4, Arbovirus anti -26.8 and L major viab 80.5*.
For CSc1ccccc1C(=O)C1CCCN(Cc2ccccn2)C1 (stereo not drawn) the results were CHOP inhibitor 15.2, WT yeast gro inh 11.6, Arbovirus anti 3.7 and L major viab 1.2.
Screening CCOC(=O)C1CCN(/C=C2/C(=O)NC(=S)N(c3cccc(OC)c3)C2=O)CC1 returned CHOP inhibitor -5.9, WT yeast gro inh -17.9, Arbovirus anti 1.3 and L major viab 43.9.
`C/C=C1/CN2C3CC1C(CO)(C(=O)OC)C2Cc1c3n(C)c2ccccc12` (stereo not drawn) gave CHOP inhibitor -3.3.
Screening CCn1ccnc1CN1CCCC(C(=O)c2cc(C)c(OC)c(C)c2)C1 (stereo not drawn) returned CHOP inhibitor 30.4, WT yeast gro inh 2.1, Arbovirus anti 1.2 and L major viab -1.9.
For Cc1ccc(N2C(=O)NC(=O)/C(=C/C=C/c3ccco3)C2=O)cc1 the results were CHOP inhibitor 101.5*, WT yeast gro inh 3.4, Arbovirus anti 3.2 and L major viab 83.0*.
Screening C=CCNC(=O)c1c(N)n(Cc2ccco2)c2nc3ccccc3nc12 returned CHOP inhibitor 76.9*, WT yeast gro inh -1.6, Arbovirus anti 12.8 and L major viab 100.2*.
